According to PubChem BioAssay:
Active and inactive are the calls of the source.

How the values were obtained:
[1] = tested on: Human papillomavirus type 1a protein E7 (residues 44-93); experiment: HPV1a E7 fragment binders on microarrays, primary screen, biochemical, small-molecule microarray, residues 44-93, 635 nm fluorescence (AID 1108); conditions: small-molecule microarray binding, fluorescence 635 nm; higher = more signal;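 further: E7 fragment applied at 1 µg/mL in TBST for 1 h at 4 C; score combines spot fluorescence with its signal to noise ratio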
[2] = modulators of HCV replicon luciferase signal, primary screen, HCV replication inhibitor project, Huh7 cells, luciferase reporter (AID 1109); conditions: 48 h, higher = more signal;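 further: huh7 hepatoma cells harbouring a luciferase neomycin HCV replicon reporter; luciferase luminescence as measure of HCV replicon replication; test concentration not given here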
[3] = target: Left-right determination factor 2 (Homo sapiens) (UniProt O00292); experiment: LEFTY2 binders on small-molecule microarrays, primary screen, biochemical, small-molecule microarray, 635 nm fluorescence scan (AID 1110); conditions: LEFTY2 binding, higher = more signal
[4] = target: Calmodulin-1 (Homo sapiens) (UniProt P0DP23); experiment: CALM1 binders on microarrays, EGTA buffer, profiling panel, biochemical, small-molecule microarray, Cy5-labelled CALM1 (AID 1111); conditions: Cy5-CALM1 binding fluorescence, higher = more signal;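 further: labelled calmodulin applied in Tris saline Tween buffer holding calcium plus EGTA and DTT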
[5] = target: Calmodulin-1 (Homo sapiens) (UniProt P0DP23); experiment: calcium-bound CALM1 binders on microarrays, profiling panel, artefact control for SMM control-protein annotation, biochemical, small-molecule microarray, Cy5-labelled CALM1, plus calcium (AID 1112); conditions: Cy5-CALM1 binding fluorescence, higher = more signal;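 further: score merges spot fluorescence with signal to noise from triplicate slides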
[6] = small-molecule microarray binders of probe aWnt5a, primary screen, biochemical, biotinylated probe, 635/667 nm fluorescence (AID 1113); conditions: higher = more signal;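 further: score merges 667 nm fluorescence intensity with signal-to-noise per printed feature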
[7] = small-molecule microarray binders of probe aShh, primary screen, biochemical, biotinylated probe, 635/667 nm fluorescence (AID 1114); conditions: higher = more signal;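 further: probe is biotin-labelled aShh protein from a stem cell growth factor screen; measures binding of labelled protein to compounds printed on the slide; score merges feature fluorescence at 667 nm with signal-to-noise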
[8] = small-molecule microarray binders of probe aNog, primary screen, biochemical, biotinylated probe, 635/667 nm fluorescence (AID 1115); conditions: higher = more signal;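 further: probe is biotinylated aNog protein used at 0.15 µg/mL for 1 h at 4 C; z-score combines 667 nm fluorescence of each spot with its signal to noise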
[9] = target: Torsin-1A-interacting protein 1 (Homo sapiens) (UniProt Q5JTV8); experiment: LAP1 binders from COS7 cell lysate, primary screen, small-molecule microarray, 635/667 nm fluorescence (AID 1116); conditions: COS7-hLAP1 lysate binding, 635 nm fluorescence, higher = more signal
[10] = target: Alpha-bungarotoxin (Bungarus multicinctus) (UniProt P60615); experiment: alpha-bungarotoxin binders on microarray, profiling panel, artefact control for SMM control protein annotation, biochemical, small-molecule microarray, Alexa647 label, 635/667 nm fluorescence (AID 1117); conditions: alpha-BTX-A647 binding fluorescence, higher = more signal
Albumin (Bos taurus) = Albumin (Bos taurus) (UniProt P02769); experiment: bovine serum albumin binders on microarray, profiling panel, artefact control for SMM control protein annotation, biochemical, small-molecule microarray, Alexa647 label, 635/667 nm fluorescence (AID 1118); conditions: BSA-A647 binding, fluorescence 635 nm, higher = more signal;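 further: score merges 667 nm emission intensity and signal-to-noise per printed compound spot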
[11] = small-molecule microarray binders of probe aXIP, primary screen, biochemical, NeuroSMM set, 635/667 nm fluorescence (AID 1119); conditions: higher = more signal, called active from +8 up or from −8 down;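 further: probe is the protein aXip251-270 applied at 1 µg/mL to compound-printed slides; binding of probe to printed compounds measured as 667 nm fluorescence plus signal to noise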
[12] = small-molecule binders of probe aNOTCH3, primary screen, biochemical, small-molecule microarray, 635/667 nm fluorescence (AID 1120); conditions: higher = more signal;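 further: probe is a biotin-tagged antibody raised against NOTCH3 rather than NOTCH3 protein; score merges spot fluorescence near 667 nm with spot signal to noise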
[13] = small-molecule binders of probe aNOTCH2, primary screen, biochemical, small-molecule microarray, 635/667 nm fluorescence (AID 1121); conditions: higher = more signal;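 further: score merges feature fluorescence read at 667 nm with its signal to noise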
[14] = target: Carbonic anhydrase 2 (Homo sapiens) (UniProt P00918); experiment: CAII small-molecule binders, profiling panel, biochemical, small-molecule microarray, Alexa647-labelled CAII (AID 1122); conditions: CAII-A647 binding fluorescence, higher = more signal
[15] = COS7 lysate on small-molecule microarray, probe aHis, 635 nm (AID 1123); conditions: COS7 cell lysate, fluorescence, higher = more signal;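 further: z-score combines 667nm fluorescence intensity with signal-to-noise per printed compound spot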
[16] = compound binding in COS7 lysate, probe aLAP1, primary screen, cell lysate, small-molecule microarray (AID 1124); conditions: probe aLAP1, fluorescence, higher = more signal;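 further: lysate comes from COS7 cells expressing LAP1 and is applied at 0.3 µg/mL; score merges spot fluorescence near 667 nm with signal-to-noise over triplicate slides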
Sam68 (KHDRBS1) = experiment: Sam68 small-molecule binders, primary screen, biochemical, small-molecule microarray, 635 nm fluorescence (AID 1125); conditions: small-molecule microarray binding, higher = more signal;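 further: score merges 667 nm channel intensity with signal to noise over triplicate slides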
[17] = tested on: Chordin-like protein 2 (CHRDL2); experiment: CHRDL2 small-molecule binders, primary screen, biochemical, small-molecule microarray, 635 nm fluorescence (AID 1126); conditions: small-molecule microarray binding, fluorescence 635 nm; higher = more signal;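 further: printed compound slides probed with Chrdl2 protein at 4 µg/mL for 1 h at 4 C; score merges 667 nm emission intensity with signal to noise over three replicate slides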
[18] = target: Concanavalin-A (Canavalia ensiformis) (UniProt P02866); experiment: ConA small-molecule binders, primary screen, artefact control for SMM control protein annotation, biochemical, small-molecule microarray, Alexa647 label, 635 nm (AID 1127); conditions: ConA-A647 binding fluorescence, higher = more signal;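 further: z combines 667 nm emission intensity with signal-to-noise across three replicate slides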
Sequence of Concanavalin-A (Canavalia ensiformis) (P02866 whole entry, looked up): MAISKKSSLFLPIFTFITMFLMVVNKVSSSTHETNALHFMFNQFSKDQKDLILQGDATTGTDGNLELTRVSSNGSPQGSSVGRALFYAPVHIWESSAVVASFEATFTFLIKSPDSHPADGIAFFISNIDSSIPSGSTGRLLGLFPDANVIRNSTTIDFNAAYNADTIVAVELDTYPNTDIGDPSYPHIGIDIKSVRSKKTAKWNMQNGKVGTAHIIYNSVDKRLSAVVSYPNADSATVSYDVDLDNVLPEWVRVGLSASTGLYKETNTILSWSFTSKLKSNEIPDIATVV

Sequence of Albumin (Bos taurus) (P02769 whole entry, looked up): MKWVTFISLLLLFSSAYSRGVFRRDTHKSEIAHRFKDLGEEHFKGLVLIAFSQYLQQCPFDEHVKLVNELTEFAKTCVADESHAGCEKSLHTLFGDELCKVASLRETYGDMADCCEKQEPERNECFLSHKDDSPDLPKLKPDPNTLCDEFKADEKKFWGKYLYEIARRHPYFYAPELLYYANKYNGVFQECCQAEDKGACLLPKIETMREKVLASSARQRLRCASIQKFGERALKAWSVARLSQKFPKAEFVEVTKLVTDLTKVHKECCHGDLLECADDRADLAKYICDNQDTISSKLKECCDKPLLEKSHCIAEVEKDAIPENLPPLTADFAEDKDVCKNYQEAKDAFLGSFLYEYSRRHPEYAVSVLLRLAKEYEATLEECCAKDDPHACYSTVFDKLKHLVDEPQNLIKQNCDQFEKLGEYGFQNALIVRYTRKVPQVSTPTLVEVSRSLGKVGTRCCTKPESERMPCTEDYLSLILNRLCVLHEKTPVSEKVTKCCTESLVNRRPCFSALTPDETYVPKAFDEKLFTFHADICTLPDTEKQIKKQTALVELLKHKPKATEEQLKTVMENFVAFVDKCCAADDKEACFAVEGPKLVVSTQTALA
Sequence of Torsin-1A-interacting protein 1 (Homo sapiens) (Q5JTV8 whole entry, looked up): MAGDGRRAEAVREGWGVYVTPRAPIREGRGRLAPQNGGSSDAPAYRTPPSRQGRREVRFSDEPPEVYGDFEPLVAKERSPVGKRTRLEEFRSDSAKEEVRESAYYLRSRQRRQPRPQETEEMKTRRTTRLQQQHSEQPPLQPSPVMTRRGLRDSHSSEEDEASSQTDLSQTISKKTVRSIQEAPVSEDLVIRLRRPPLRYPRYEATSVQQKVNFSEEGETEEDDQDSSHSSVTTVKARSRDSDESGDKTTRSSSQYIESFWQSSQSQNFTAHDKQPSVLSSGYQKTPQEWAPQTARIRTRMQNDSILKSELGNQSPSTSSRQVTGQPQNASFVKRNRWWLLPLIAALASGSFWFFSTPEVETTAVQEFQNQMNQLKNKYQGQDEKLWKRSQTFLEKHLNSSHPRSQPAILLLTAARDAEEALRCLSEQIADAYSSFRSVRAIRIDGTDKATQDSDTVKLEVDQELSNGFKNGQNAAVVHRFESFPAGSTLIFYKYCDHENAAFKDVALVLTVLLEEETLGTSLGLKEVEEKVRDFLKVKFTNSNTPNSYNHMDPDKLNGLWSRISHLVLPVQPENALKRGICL
Sequence of Left-right determination factor 2 (Homo sapiens) (O00292 whole entry, looked up): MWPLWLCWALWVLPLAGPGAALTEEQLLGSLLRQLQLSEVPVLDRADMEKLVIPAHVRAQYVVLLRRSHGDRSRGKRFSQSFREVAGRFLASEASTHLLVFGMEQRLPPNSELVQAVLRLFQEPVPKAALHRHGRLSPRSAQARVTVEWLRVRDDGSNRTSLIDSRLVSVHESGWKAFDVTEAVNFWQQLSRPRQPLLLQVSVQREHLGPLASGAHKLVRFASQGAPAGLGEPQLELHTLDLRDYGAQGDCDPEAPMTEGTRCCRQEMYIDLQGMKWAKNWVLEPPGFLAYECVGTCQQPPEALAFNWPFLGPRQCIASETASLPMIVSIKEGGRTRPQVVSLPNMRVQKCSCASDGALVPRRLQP
Sequence of Alpha-bungarotoxin (Bungarus multicinctus) (P60615 whole entry, looked up): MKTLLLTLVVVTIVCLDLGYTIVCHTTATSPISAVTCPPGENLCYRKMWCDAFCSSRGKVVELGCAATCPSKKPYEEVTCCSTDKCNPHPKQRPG

Structure (SMILES) | composite z-score [1] | z-score [2] | composite z-score [3] | composite z-score [4] | composite z-score [5] | composite z-score [6] | composite z-score [7] | composite z-score [8] | composite z-score [9] | composite z-score [10] | composite z-score (Albumin (Bos taurus)) | composite Z-score [11] | composite z-score [12] | composite z-score [13] | composite z-score [14] | composite z-score [15] | composite z-score [16] | composite z-score (Sam68 (KHDRBS1)) | composite z-score [17] | composite z-score [18]
O=C1C2C=CC(C(O)c3ccccc3)N(Nc3ccccc3F)C2C(=O)N1c1ccccc1 (stereo not given) | 0.188 | -0.384 | -0.0935 | 0.0824 | -0.537 | -0.15 | -0.0626 | -0.341 | 0.178 | 0.204 | 0.571 | -0.158 (inactive) | -0.0879 | -0.126 | 0.811 | 0.737 | 0.34 | 0.246 | 0.18 | 0.532
C=CCNC(=O)[C@H]1[C@@H]2C(=O)O[C@@H](c3ccccc3)[C@@H](c3ccccc3)N2[C@@H](c2ccc(O)cc2)[C@]12C(=O)N(C(=O)OCCOC)c1ccccc12 | 1.42 | -0.585 | 0.18 | 0.763 | -0.0816 | -0.0573 | -0.331 | -0.206 | 0.793 | 0.712 | 0.299 | 0.255 (inactive) | -0.091 | 0.0487 | 0.385 | 2.18 | 0.701 | 1.17 | 0.0889 | 0.745
Cc1ccc(S[C@]2(C(=O)NCC(F)(F)F)CC(=O)N(C3CCCCC3)[C@@H]2c2ccc(CO)cc2I)cc1 | 1.42 | -2.3 | 0.394 | 1.01 | -0.077 | -0.122 | 0.184 | -0.422 | 0.958 | 0.587 | 0.488 | -0.132 (inactive) | -0.046 | -0.108 | 0.369 | 2.01 | 0.159 | 1.3 | 0.0471 | 0.955
C=CC1c2cc(O)c(OC)cc2CCN1Cc1cc2c(cc1Br)OCO2 (stereo not given) | -0.483 | -2.93 | 0.15 | -0.941 | -1.24 | -0.1 | 0.199 | 0.2 | 1.69 | 0.271 | -0.956 | 0.577 (inactive) | -0.0152 | -0.0891 | 0.823 | 1.99 | 1.25 | 0.342 | 0.775 | 0.142
COc1ccc(CCNC(=O)[C@@]2(Sc3ccc(C)cc3)CC(=O)N(C3Cc4ccccc4C3)[C@@H]2c2ccc(CO)cc2)cc1 | 1.42 | -3.04 | 1.25 | 1.07 | 0.616 | 0.0799 | 0.171 | 0.557 | 2.01 | 0.535 | 0.575 | -0.413 (inactive) | 0.0522 | 0.0407 | 0.274 | 1.23 | 0.661 | 1.3 | 1.5 | 1.14
CN(C)c1ccc(C(O)C2C=CC3C(=O)N(c4ccccc4)C(=O)C3N2Nc2ccc([N+](=O)[O-])cc2)cc1 (stereo not given) | 1.37 | -1.52 | -0.162 | 0.603 | -0.534 | 0.0809 | 0.0697 | 0.638 | 0.926 | 1.46 | 0.653 | 0.103 (inactive) | 0.307 | -0.133 | 0.27 | 2.1 | 0.15 | 1.29 | -0.437 | 1.05
C=CCOC(=O)[C@H]1[C@@H]2C(=O)O[C@@H](c3ccccc3)[C@@H](c3ccccc3)N2[C@@H](c2ccc(OCCOC(=O)[C@@H]3C[C@@H]4C(=O)N5CCC[C@H]5C(=O)N4[C@@H]3c3ccc(O)cc3)cc2)[C@]12C(=O)Nc1ccc(I)cc12 | -0.0566 | -1.71 | 0.621 | 0.793 | 0.29 | -0.117 | -0.155 | 0.633 | 0.521 | 0.881 | -0.572 | 0.486 (inactive) | -0.33 | -0.118 | 0.0118 | 0.897 | 0.163 | 0.27 | 0.851 | 1.01
CN(C)C(=O)[C@]1(CCS(=O)(=O)c2ccccc2)N=C(c2ccc(OCCCO)cc2)O[C@@H]1c1ccccc1N=[N+]=[N-] | 1.5 | 0.0131 | 0.814 | 1.79 | 0.291 | 0.119 | 0.254 | 1.9 | 2.28 | 1 | 0.963 | -0.0275 (inactive) | 0.545 | 0.111 | 0.689 | 2.93 | 0.108 | 1.29 | 0.555 | 1.16
COc1ccccc1CN1C(=O)c2ccccc2[C@@]2(Cc3ccccc3N(CC(F)(F)F)C2=O)[C@@H]1c1ccc(CO)cc1 | 0.802 | -0.521 | 0.244 | -0.504 | -0.723 | 0.13 | -0.308 | 1.68 | -0.0328 | 0.118 | -0.826 | -0.137 (inactive) | -0.251 | 0.156 | 0.757 | 0.384 | 2.4 | 0.707 | 1.03 | 0.331
C=C(C)[C@@H]1CC=C(C(O)C2C=CC3C(=O)N(c4ccccc4)C(=O)C3N2Nc2ccccc2F)CC1 (stereo not given in full) | 1.46 | -0.0769 | 0.341 | 1.41 | 0.797 | 0.0003 | -0.0858 | 1.4 | 1.04 | 1.19 | 0.956 | 0.117 (inactive) | 0.466 | -0.0467 | 0.747 | 3.08 | -0.102 | 1.34 | 0.0095 | 1.13
COCCOC(=O)N1C(=O)[C@@]2(c3cc(C#CC4=CCCCC4)ccc31)[C@H](c1ccc(O)cc1)N1[C@H](c3ccccc3)[C@H](c3ccccc3)OC(=O)[C@H]1[C@@H]2C(=O)N1CCN(c2ncccn2)CC1 | -0.444 | -0.131 | -0.742 | -0.676 | 0.451 | -0.195 | -0.138 | -0.445 | -0.201 | -1.11 | -1.34 | -0.551 (inactive) | -0.345 | -0.156 | -0.391 | -0.147 | 0.601 | -0.535 | -1.21 | -0.217
